AmpC detergent: blocks E. coli AmpC beta-lactamase in detergent assay | P00811 | AmpC hydrolysis of nitrocefin, absorbance 480 nm, 0.01% Triton | Potency, µM (doses to about 114 µM), hits mostly inhibitors | 370,000 tested, 0.041% active; further: nearly all actives have a fitted effect of over 25% in size
Target sequence (P00811 whole entry, looked up): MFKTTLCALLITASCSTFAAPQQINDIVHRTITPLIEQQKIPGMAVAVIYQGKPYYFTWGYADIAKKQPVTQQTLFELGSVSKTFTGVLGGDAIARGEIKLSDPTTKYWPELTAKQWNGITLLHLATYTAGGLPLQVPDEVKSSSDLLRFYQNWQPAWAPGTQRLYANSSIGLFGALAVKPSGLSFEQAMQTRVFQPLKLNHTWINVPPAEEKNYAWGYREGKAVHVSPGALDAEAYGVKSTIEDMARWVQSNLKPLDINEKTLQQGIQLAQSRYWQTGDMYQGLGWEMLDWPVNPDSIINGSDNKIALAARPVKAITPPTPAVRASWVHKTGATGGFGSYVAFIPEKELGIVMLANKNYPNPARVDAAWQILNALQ
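20 mM phosphate pH 7.0 + 0.01% (detergent screen) or 0.0001% Triton X-100; 5.3 nM AmpC reagent; cpd preinc 15 min RT; nitrocefin (800 uM stock) to start; A480 q20 s × 4 min; Activity was normalised to no-enzyme and no-compound control wells.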
SARS PLpro yeast: blocks SARS-CoV papain-like protease in a yeast assay; S. cerevisiae expressing SARS-CoV PLpro, growth rescue; 330,000 tested, 0.19% active; Potency, µM (titrated, usually from 32.9 µM), hits mostly activators; calls by dose curve; further: nearly all actives have a fitted effect of over 55% in size
AmpC no deterg: AmpC beta-lactamase inhibition without detergent. AmpC nitrocefin hydrolysis, absorbance 480 nm, 0.0001% Triton. Potency, µM (highest dose often 57.1 µM), actives largely listed as inhibitors. 330,000 tested, 0.52% active; further: nearly all actives have a fitted effect of over 20% in size
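20 mM phosphate pH 7.0 + 0.01% (detergent screen) or 0.0001% Triton X-100; 5.3 nM AmpC reagent; cpd preinc 15 min RT; nitrocefin (800 uM stock) to start; A480 q20 s × 4 min; Activity was normalised to no-enzyme and no-compound control wells.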
Cycloheximide cs: affects cycloheximide protein synthesis inhibition readout, counter-screen; AID 2314; max response, %; cell reporter, cycloheximide protein synthesis inhibition counterscreen; 300,000 tested, 12% active; in the data active means max response mostly above about 13%, no sharp cut-off; inactive means mostly below about 14%; further: read at 38.3 µM for the half of the compounds with a filed dose
AMA1 RON2 block: disrupts binding of P. falciparum AMA1 to RON2; AlphaScreen AMA1-biotinylated RON2 peptide binding; 360,000 tested, 0.2% active; Potency, µM (doses to about 58.2 µM), usual class: inhibitors; AID 720542; further: nearly all actives have a fitted effect of over 45% in size
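AMA1 (3D7) with his tag at 25 nM final met compounds first, then biotinylated RON2 peptide at 25 nM; detection used donor plus acceptor beads, 10 µg/mL apiece, read by AlphaScreen after 30 min at room temperature.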
Shiga toxin inh: blocks Shiga toxin action in Vero cells | Vero cells, Shiga toxin protein synthesis inhibition reporter | inhibition, % at 38.7 µM | 290,000 tested, 9.2% active; in the data active means inhibition mostly above about 28%, no sharp cut-off; inactive means mostly below about 43%
Large screens that a line does not name were inactive. This excerpt belongs to a sample that is enriched for hits. Unless noted, the call rests on the fitted dose curve; in most records, active means well fitted curve in the direction sought with a large enough effect; inconclusive means small, poorly fitted or top-dose-only effect, or another doubt; inactive means no such curve, though single readings can be large; an effect the other way counts as inactive or inconclusive.

O=C(CCCNC(=O)c1ccc(Cl)cc1)Nc1ccc(S(=O)(=O)Nc2ncccn2)cc1	none
O=C(OCc1ccccc1)c1ccccc1	none (no result: AmpC detergent, SARS PLpro yeast, AmpC no deterg, Cycloheximide cs, Shiga toxin inh)
COCCOC(=O)c1c(C)oc2ccc(OC(=O)COc3c(F)c(F)c(F)c(F)c3F)cc12	none
COc1cccc(NC(=O)Nn2cnnc2)c1	AmpC detergent inconclusive
COc1cccc(C(=O)NNC2=C(C(=O)C(F)(F)F)CCC2)c1	AmpC detergent inconclusive, Cycloheximide cs 41, Shiga toxin inh 68
O=C(NCC1COCCO1)c1cc(COc2c(F)cccc2F)on1 (stereo not given)	Cycloheximide cs 26.0
Cc1ccc(C(=O)CSc2nc3ccccc3c(=O)[nH]2)cc1C	none
COc1ccc(S(=O)(=O)Nc2cccc(-c3ccc(N4CCCCCC4)nn3)c2)cc1	none (no result: SARS PLpro yeast, AmpC no deterg, Cycloheximide cs, AMA1 RON2 block, Shiga toxin inh)
COc1ccc(-n2c(Cc3cccn3C)nnc2SCC(=O)Nc2cccc(OC)c2)cc1	none
O=C(CSc1ccc(F)cc1)Nc1ccc(Br)cc1	Cycloheximide cs 47, Shiga toxin inh 67
Cc1cccnc1NC(=S)NC(=O)/C=C/c1ccco1	Cycloheximide cs 71, Shiga toxin inh 152
CN(C)S(=O)(=O)c1cccc(NC(=O)c2ccc(S(=O)(=O)N3CCCCC3)cc2)c1	AmpC detergent inconclusive (no result: Cycloheximide cs, Shiga toxin inh)
CNC(=O)CSc1nnc(-c2cccc(S(=O)(=O)N3CCOCC3)c2)n1-c1ccc(F)cc1	none
Cc1ccccc1CC(=O)Nc1ccc2c(C)cc(=O)oc2c1	none
CC(C)c1cc(Cn2c3ccccc3c(=O)n2C(C)Cn2cc(C3=CCCCC3)nn2)on1 (stereo not given)	none (no result: AmpC detergent, SARS PLpro yeast, AmpC no deterg, Cycloheximide cs, Shiga toxin inh)
CCOC(=O)CSc1nc(C)c2cc(OC)ccc2n1	Cycloheximide cs 45.9, Shiga toxin inh 71.9
Oc1ccc(-c2nccc(-c3ccccn3)n2)cc1	Cycloheximide cs 81, Shiga toxin inh 88
Cc1cc(=O)oc2cc(NC(=O)c3c(Cl)cnn3C)ccc12	none
Brc1ccc(-c2nc(-c3cccnc3)no2)o1	AmpC detergent inconclusive, Cycloheximide cs 69, Shiga toxin inh 111
CCNC(=S)N1CCN(c2nc(-c3ccc(F)cc3)cs2)CC1	Cycloheximide cs 9.7
O=C1NC(=O)/C(=C\c2ccc(OCc3cnc(Cl)s3)cc2)S1	none
CN=c1scc(C)n1/N=C/c1cc(Br)c(O)c(Br)c1	Cycloheximide cs 18
O=C1NC(c2ccccn2)Nc2sc3c(c21)CCC3 (stereo not given)	Cycloheximide cs 31, Shiga toxin inh 99
O=C(c1cc(Cl)ccc1O)N1CCN(S(=O)(=O)Cc2ccccc2)CC1	none (no result: AmpC detergent, Cycloheximide cs, Shiga toxin inh)
CCOc1ccc(C(=O)N2CCC(c3noc(-c4ccc(S(=O)(=O)N5CCCC5)cc4)n3)CC2)cc1	none (no result: SARS PLpro yeast, AmpC no deterg, Cycloheximide cs, AMA1 RON2 block, Shiga toxin inh)
C/C(=N\NC(=O)c1cccnc1)c1cc(C)oc1C	none
CN1CCCC(OC(=O)c2ccc3c(c2)OCCO3)C1 (stereo not given)	Cycloheximide cs 13
O=C(CCCc1nc(-c2ccccc2)no1)N1CCOCC1	AmpC detergent inconclusive, Cycloheximide cs 18
O=C(NCCSc1ccc(Br)cc1)c1ccc2nc[nH]c2c1	Cycloheximide cs 21
Cc1cccc(NC(=O)c2ccc3nc(N4CCOCC4)sc3c2)c1C	Shiga toxin inh 16
O=C(NCC1CCCO1)C(=O)N/N=C/c1ccccc1C(=O)O (stereo not given)	none
O=C1c2ccccc2NC(c2ccccc2O)N1c1ccc(F)cc1 (stereo not given)	Cycloheximide cs 66.6, Shiga toxin inh 55.7
O=C(COc1ccccc1[N+](=O)[O-])N1CCCc2ccccc21	Cycloheximide cs 16.8
O=C(Cn1ccc([N+](=O)[O-])n1)N1CCCc2ccccc21	Cycloheximide cs 54, Shiga toxin inh 127
C=CCNC(=S)/N=c1\sccn1C	Cycloheximide cs 14.7
Cc1ccc(-c2cc(C(=O)Nc3cnn(C45CC6CC(CC(C6)C4)C5)c3)no2)cc1	none
C/C(=N\NC(=O)c1ccccc1)c1ccc(N2CCOCC2)cc1	Cycloheximide cs 58, Shiga toxin inh 54
CC(=O)Nc1ccc(C(=O)NCC2CCCCC2)cc1	Cycloheximide cs 20
CN(C)c1ccc(-[n+]2c(-c3ccccc3)cc(-c3ccccc3)cc2-c2ccccc2)cc1	none
COc1ccc(OC)c(S(=O)(=O)Nc2ccc(O)c3ccccc23)c1	Cycloheximide cs 26, Shiga toxin inh 35
O=C(Nc1ccc(-c2nc3ccccc3o2)cc1)c1cccnc1	Cycloheximide cs 44, Shiga toxin inh 115
CN(C)c1ccc(C(=O)NCc2ccc3c(c2)OCO3)cc1	AmpC detergent inconclusive
COc1ccccc1/C=C1\SC(=S)N(CCC(=O)N2CCCCC2CCO)C1=O (stereo not given)	AmpC detergent inconclusive
O=C(CCCc1ccccc1)NCc1ccccc1Cl	AmpC detergent inconclusive, Cycloheximide cs 18 (no result: Shiga toxin inh)
C=CCc1ccc(OCCCCOc2ccc(C(=O)O)cc2)c(OC)c1	none
O=C(NCC1CC1)Nc1cccc(C(F)(F)F)c1	none
O=C1CCC(=O)N1c1ccc(-c2nc3ccccc3s2)cc1	AmpC detergent inconclusive, Cycloheximide cs 35, Shiga toxin inh 62
O=C(Nc1nc2ccsc2c(=O)s1)c1ccc(F)cc1	Cycloheximide cs 45, Shiga toxin inh 81
O=C(Nc1ccc(N2CCOCC2)nc1)c1ccc(F)cc1	AmpC detergent inconclusive, Cycloheximide cs 41, Shiga toxin inh 48
O=C(Nc1ccc2oc(-c3cccnc3)nc2c1)c1cccnc1	none
Cn1nccc1C(=O)N1CCCC(C(=O)c2cccc3ccccc23)C1 (stereo not given)	none
O=C(Nc1nc2ccc(F)cc2s1)C1=NN(c2ccccc2)C(=O)CC1	Cycloheximide cs 35.1, Shiga toxin inh 66.7
Cc1ccc(N/C=C/C(=O)c2ccco2)c(O)c1	AmpC no deterg inconclusive, Cycloheximide cs 60.1, Shiga toxin inh 69.7
CC1=NN(c2ccccc2C(=O)O)C(=O)C1N=Nc1ccccc1 (stereo not given)	none
Nc1[nH]n(-c2ccccc2)c(=O)c1N=Nc1ccccc1	Cycloheximide cs 61, AMA1 RON2 block inconclusive, Shiga toxin inh 61
Cc1ccc(NC(=O)CSc2ccccc2NC(=O)c2ccccc2)cc1Cl	Cycloheximide cs 34
COc1ccc(C2Nc3ccccc3C(=O)N2c2ccc(C)cc2)cc1COc1ccccn1 (stereo not given)	Cycloheximide cs 37
Cc1cc(=O)[nH]c(N/N=C/c2c(C)nn(-c3ccccc3)c2Cl)n1	none
CCOC(=O)c1c(S(=O)(=O)N2CCc3ccccc32)c(C)n(C)c1C	none
Fc1cccc(Nc2ncnc3sccc23)c1	Cycloheximide cs 9.8
Cc1ccc(CC(=O)NCC2CCCCC2)cc1	Cycloheximide cs 26, Shiga toxin inh 71
Cc1cccc(NC(=O)c2cnn3ccccc23)c1C	Cycloheximide cs 50, Shiga toxin inh 78

Bioassay records deposited in PubChem BioAssay by National Center for Advancing Translational Sciences (NCATS).
